# Bioassay records as filed in PubChem.
# Most compounds without a hit are left out; they make up all but 31% or so of the library.
# CYP2C19 inh: inhibitors of human CYP2C19 | P33261 | CYP2C19 Supersomes, luciferin-H EGE luminescence, 30 min | inhibition, % at 5 µM | 21% of 96,000 active | AID 778;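 active means CYP2C19 inhibition above a set limit at 5 µM in the primary screen, cut at about 50% in these data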;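 further: plate controls were negative control wells for no effect and 2.5 mM tranylcypromine positive control for full effect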
# CYP2C9 inhib: human CYP2C9 inhibition; CYP2C9 Supersomes, luciferin-H conversion, luminescence; inhibition, % at 5 µM; 20% of 96,000 active; AID 777;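 active means blocking of liver enzyme CYP2C9 beyond about 50% at 5 µM, limit read from the data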
# Target sequence (P11712 whole entry, looked up): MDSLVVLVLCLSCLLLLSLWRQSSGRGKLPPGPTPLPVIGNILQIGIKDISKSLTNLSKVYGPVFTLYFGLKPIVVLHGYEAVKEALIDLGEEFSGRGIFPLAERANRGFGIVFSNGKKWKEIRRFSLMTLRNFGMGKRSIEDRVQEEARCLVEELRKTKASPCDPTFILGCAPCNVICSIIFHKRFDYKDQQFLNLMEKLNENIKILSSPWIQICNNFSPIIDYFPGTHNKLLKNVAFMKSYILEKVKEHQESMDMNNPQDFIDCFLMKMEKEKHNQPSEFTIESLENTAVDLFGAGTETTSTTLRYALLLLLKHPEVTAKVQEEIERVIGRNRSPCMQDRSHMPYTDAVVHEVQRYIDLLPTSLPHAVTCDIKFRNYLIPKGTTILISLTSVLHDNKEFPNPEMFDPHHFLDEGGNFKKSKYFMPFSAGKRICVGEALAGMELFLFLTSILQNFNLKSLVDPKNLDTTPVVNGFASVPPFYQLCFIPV
# CYP2C19 activ: increases human CYP2C19 enzyme activity; P33261; recombinant CYP2C19, luciferin-H EGE luminescence; stronger effect = higher value; 0 = fully inhibited enzyme, 1 = untreated enzyme; activation factor at 5 µM; 96,000 tested, under 10 active;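 active means activation factor of at least 2 at 5 µM in the primary screen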;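 further: 0 = wells with 2.5 mM tranylcypromine and 1 = vehicle-only wells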
# PLAP act: activates human placental alkaline phosphatase. activation fold at 20 µM. purified PLAP enzyme, luminescent substrate read-out; stronger effect = higher value. AID 696. 1.2% of 96,000 active; in the data active means activation fold above about 2
# CYP2C9 act: activators of human CYP2C9; activation factor at 5 µM; 1.4% of 96,000 active; P11712; AID 1024; recombinant CYP2C9, luciferin-H conversion, luminescence; stronger effect = higher value; factor 1 = untreated enzyme, 0 = blocked;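 active means activation factor of 2 or more for CYP2C9 at a 5 µM dose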;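 further: 0 = sulfaphenazole-blocked wells and 1 = vehicle-only wells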
# An asterisk follows results filed as active.
SMILES,CYP2C19 inh,CYP2C9 inhib,CYP2C19 activ,PLAP act,CYP2C9 act
CCOC(=O)CNC(=O)Nc1ccccc1C(=O)OC,23,-1,0.8,1,1
Cc1ccc2c(CC(=O)N3CCc4ccccc43)coc2c1,79*,43,0.2,0.9,0.6
c1ccc2sc(SN3CCOCC3)nc2c1,82*,18,0.2,0.8,0.8
CCOc1ccc(NC(=O)CCNS(=O)(=O)c2ccc(Br)s2)cc1,7,-41,0.9,0.8,1.4
CCCC(=O)Nc1cccc(NC(=O)c2ccc3c(c2)OCO3)c1,44,52*,0.6,1.3,0.5
CCOc1ccc(-c2nc(N)ncc2Oc2cccc(OC)c2)c(O)c1,1,-4,1,0.9,1
O=C(CN1CCC(NC(=O)c2cccc(F)c2)CC1)NCc1ccccc1F,8,1,0.9,1.1,1
O=C(c1cccs1)N1CCN(c2ccc(F)cc2)CC1,15,5,0.8,0.7,0.9
COc1cccc(C2C(C(=O)Nc3ccc(C)cc3C)=C(C)Nc3ncnn32)c1OC (stereo unspecified),11,5,0.9,1.2,0.9
CC1=CCC(C(=O)O)(C(=O)N/N=C/c2cccs2)C(c2ccc(F)cc2)C1 (stereo unspecified),8,67*,0.9,1.3,0.3
N#Cc1c(N)n(CCNC(=O)c2cccs2)c2nc3ccccc3nc12,87*,16,0.1,0.7,0.8
COc1ccccc1CNC(=O)C1CCN(S(=O)(=O)N2CCCCC2)CC1,19,-116,0.8,1.3,2.2*
O=C(OC(C(=O)NCC1CCCO1)c1ccc(F)cc1)c1ccco1 (stereo unspecified),6,0,0.9,1,1
O=C(Cn1c(=O)oc2cc(S(=O)(=O)N3CCCC3)ccc21)N1CCN(c2ccccc2)CC1,-9,17,1.1,0.9,0.8
COC(=O)c1ccc(-n2c(C)cc(/C=N/n3cnnc3)c2C)cc1,48,38,0.5,1.1,0.6
CSc1nc(SCC(=O)NC(c2ccccc2)c2ccccc2)c2c3c(sc2n1)CN(C)CC3,44,57*,0.6,1.2,0.4
COc1cc(/C=N/Nc2nc(N3CCCC3)nc(N3CCCC3)n2)ccc1O,20,26,0.8,1.1,0.7
COC(=O)c1c(S(=O)(=O)NCc2ccccc2)sc(C(=O)O)c1C,-11,62*,1.1,1.4,0.4
COc1ccc(OC)c(CNc2nc3ccccc3n2CCN2CCCCC2)c1,55*,17,0.5,1.4,0.8
COC(=O)c1sccc1NC(=O)c1ccc(Cl)s1,28,3,0.7,0.8,1
COc1ccc(OC)c(C(=O)CSc2nc3ccccc3n2CC(=O)NC(C)(C)C)c1,26,87*,0.7,0.8,0.1
COC(=O)c1nn(-c2ccc3c(c2)CCN3C(C)=O)cc1O,68*,10,0.3,1.1,0.9
CCc1ccc(S(=O)(=O)Nc2ccc(-c3nc4cccnc4s3)cc2)s1,-14,27,1.1,1.5,0.7
Cc1cccc(NC(=O)CSc2nnc(CCC(=O)Nc3ccc(C)c(Cl)c3)n2C)c1,-4,-19,1,1,1.2
Cc1ccccc1N(CC(=O)NC1CCCC1)C(=O)c1oc(C(C)(C)C)cc1C,15,4,0.9,1.1,1
SMILES,CYP2C19 inh,CYP2C9 inhib,CYP2C19 activ,PLAP act,CYP2C9 act
O=C(OC1CCN(c2ncc(C(F)(F)F)cc2Cl)CC1)c1ccc(Cl)cc1,-4,19,1,1.1,0.8
CCn1c(=O)n(CC)c2cc(S(=O)(=O)N3CCC(c4ccccc4)CC3)ccc21,33,68*,0.7,0.8,0.3
CCC(C)n1c(SCC(=O)Nc2ccccc2C(F)(F)F)nc2ccsc2c1=O (stereo unspecified),46,72*,0.5,1,0.3
CC(C)(C)OC(=O)N1CCC[C@H]1c1nnc(SCc2c(F)cccc2Cl)o1,45,76*,0.6,1.6,0.2
CC(C)=CCSc1nnc(CCNC(=O)OC(C)(C)C)o1,66*,36,0.3,1.7,0.6
CSc1sc(C(=O)O)c(C)c1C(C)=O,-7,-7,1.1,1.2,1.1
O=C(c1ccc(-c2nnc(Nc3ccccc3)c3ccccc23)cc1)N1C[C@H]2C[C@H](C1)c1cccc(=O)n1C2,9,34,0.9,1.5,0.7
COC(=O)C1=C(C)NC(C)=C(C(=O)OC)C1c1ccccc1OCc1c(C)no[n+]1[O-],71*,89*,0.3,1.3,0.1
Clc1ccc(OCCn2cnc3ccccc32)cc1,84*,77*,0.2,1,0.2
CCC(C)NC(=O)C1CCN(S(=O)(=O)N2CCCC2)CC1 (stereo unspecified),-5,0,1.1,0.8,1
O=C(CSc1nnc(Cc2cccs2)n1-c1ccccc1)Nc1ccc2c(c1)OCCO2,85*,89*,0.2,0.9,0.1
COC(=O)c1[nH]cnc1C(=O)c1ccccc1,-2,-9,1,1.8,1.1
O=C(COC(=O)c1ccccc1NC(=O)c1ccco1)Nc1ncc(Cl)cc1Cl,28,64*,0.7,1.2,0.4
COC(=O)C1=C(N)Oc2cc(C)n(CCN3CCOCC3)c(=O)c2C1c1cccnc1 (stereo unspecified),71*,30,0.3,1,0.7
CC(C)(C)NC(=O)Cn1c(SCC(N)=O)nc2ccccc21,-18,-16,1.2,1.2,1.2
CCc1ccc(NC(=O)Cc2cn(C)c3ccccc23)cc1,42,-149,0.6,0.8,2.5*
Cc1cccc(Oc2ccccc2N)c1,34,-22,0.7,0.9,1.2
O=C(C1CCCN1S(=O)(=O)c1ccc(Cl)c(Cl)c1)N1CCCCC1 (stereo unspecified),1,-161,1,1,2.6*
O=C(CCc1nc(-c2ccccc2)no1)NCC1CCCO1 (stereo unspecified),-8,-16,1.1,1,1.2
Cc1cccc(C(=O)N/N=C/c2ccc(OC3CSC3)cc2)c1,-6,1,1.1,0.9,1
CC(C)NC(=O)COC(=O)c1ccccc1Oc1ccccc1,87*,72*,0.1,1.5,0.3
O=C(CCn1c(=O)c2sccc2n(CC(=O)OCc2ccccc2)c1=O)NCc1ccccc1,30,62*,0.7,0.9,0.4
Cn1cccc1Cc1nnc(SCC(=O)N2CCc3ccccc32)n1CCc1ccccc1,10,32,0.9,1.5,0.7
O=C(Nc1nc(=O)n(C(=O)C2CC2)s1)c1ccccc1,-3,80*,1,1,0.2
O=C(CC(=O)NN=C1CCCC1)NCCc1ccccc1,18,10,0.8,1,0.9
O=C(Nc1ccc(O)cc1)c1ccc(C(=O)c2ccccc2)o1,15,16,0.8,0.8,0.8
CC(C)(C)C(=O)[C@@H]1[C@@H]2C(=O)N(c3ccc4c(c3)OCCO4)C(=O)[C@@H]2C2c3ccccc3C=CN21 (stereo partly specified),57*,57*,0.4,1.2,0.4
